From PubChem BioAssay
The source made the active and inactive calls.

Legend:
[1] = binders of probe aFSTL3 on microarray, primary screen, stem cell growth factor project, biochemical, small-molecule microarray, fluorescence 635/667 (AID 1064); conditions: higher = more signal;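 further: measures binding of the biotinylated anti-FSTL3 antibody to printed compounds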
[2] = binders from COS7 lysate, DM2A8 probe, primary screen, torsin A project, cell lysate, small-molecule microarray, fluorescence 635/667 (AID 1065); conditions: higher = more signal, COS7 lysate expressing mutant human TOR1A
[3] = binders of probe aFGF2 on microarray, primary screen, stem cell growth factor project, biochemical, small-molecule microarray, fluorescence 635/667 (AID 1067); conditions: higher = more signal;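 further: measures binding of biotinylated aFGF2 protein to printed compounds on slides; z-score merges feature fluorescence and signal-to-noise across triplicate slides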
[4] = binders of probe aFGF10 on microarray, primary screen, stem cell growth factor project, biochemical, small-molecule microarray, fluorescence 635/667 (AID 1071); conditions: higher = more signal;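 further: score merges 667 nm spot intensity and signal to noise from triplicate slides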
[5] = target: Neurogenic locus notch homolog protein 2 (Homo sapiens) (UniProt Q04721); experiment: Notch2 binders on small-molecule microarrays, primary screen, biochemical, small-molecule microarray, 635 nm fluorescence, stem cell growth factors (AID 1073); conditions: Notch2 binding, higher = more signal
[6] = target: Pro-neuregulin-1, membrane-bound isoform (Homo sapiens) (UniProt Q02297); experiment: NRG1 binders on small-molecule microarrays, primary screen, psychiatric disease protein project, biochemical, small-molecule microarray, fluorescence 635/667 (AID 1075); conditions: NRG1 binding, 635 nm fluorescence, higher = more signal;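 further: score combines 667 nm spot fluorescence with signal to noise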
Sequence of Pro-neuregulin-1, membrane-bound isoform (Homo sapiens) (Q02297 whole entry, looked up, the tested form may be a part, canonical isoform): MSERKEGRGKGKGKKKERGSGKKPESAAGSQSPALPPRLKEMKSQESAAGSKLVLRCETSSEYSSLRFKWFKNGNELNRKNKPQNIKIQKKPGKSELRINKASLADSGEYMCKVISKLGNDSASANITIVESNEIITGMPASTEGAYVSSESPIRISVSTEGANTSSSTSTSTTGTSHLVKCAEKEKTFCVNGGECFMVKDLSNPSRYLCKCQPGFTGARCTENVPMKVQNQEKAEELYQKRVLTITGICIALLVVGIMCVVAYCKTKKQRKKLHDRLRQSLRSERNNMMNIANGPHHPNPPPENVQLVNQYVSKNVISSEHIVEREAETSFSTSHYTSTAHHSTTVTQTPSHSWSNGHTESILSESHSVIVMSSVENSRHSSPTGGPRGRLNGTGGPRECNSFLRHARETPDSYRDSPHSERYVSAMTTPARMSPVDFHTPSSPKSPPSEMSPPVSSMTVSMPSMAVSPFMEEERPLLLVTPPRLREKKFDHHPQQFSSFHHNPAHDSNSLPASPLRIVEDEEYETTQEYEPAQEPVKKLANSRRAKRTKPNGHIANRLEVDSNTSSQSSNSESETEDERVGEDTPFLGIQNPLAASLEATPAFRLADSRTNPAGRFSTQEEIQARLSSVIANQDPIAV

[7] = test system: Neuregulin-1 EGF-like domain; experiment: binders of neuregulin-1 EGF-like domain, primary screen, biochemical, small-molecule microarray, 635 nm fluorescence (AID 1081); conditions: small-molecule microarray binding, higher = more signal;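 further: binding of the protein to compounds printed on small-molecule microarray slides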
[8] = FRG1 promoter luciferase signal modulators, primary screen, FRG1 inhibition for FSHD, cell-based, C2C12 myotubes, firefly/Renilla luciferase, luminescence (AID 1084); conditions: higher = more signal, called active from +8 up or from −8 down
[9] = binders of probe aFST on microarray, primary screen, stem cell growth factor project, biochemical, small-molecule microarray, fluorescence 635/667 (AID 1086); conditions: higher = more signal;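 further: score merges 667 nm fluorescence with signal-to-noise of each printed compound spot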
[10] = binders of probe aHhip on microarray, primary screen, stem cell growth factor project, biochemical, small-molecule microarray, fluorescence 635/667 (AID 1087); conditions: higher = more signal;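 further: score merges spot fluorescence at 667nm with spot signal to noise ratio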
[11] = test system: PRMT1 (protein arginine N-methyltransferase 1); experiment: PRMT1 binders on small-molecule microarrays, primary screen, biochemical, small-molecule microarray, 635 nm fluorescence (AID 1088); conditions: small-molecule microarray binding, higher = more signal;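 further: binding of Prmt1 protein to compounds spotted on small-molecule microarray slides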
[12] = yeast growth modulation, basal conditions, primary screen, YJM789 clinical isolate, OD600, 24 h (AID 1089);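 further: growth of clinical yeast isolate S. cerevisiae YJM 789 seeded 1000 cells per well; test concentration not given here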; conditions: S. cerevisiae YJM789 growth, higher = more signal, called active from +8 up or from −8 down
[13] = fission yeast growth modulation, primary screen, strain 972, OD600, 24 h, no modulator (AID 1090);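 further: basal condition with compound alone and no growth modifier present; test concentration not given here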; conditions: S. pombe 972 growth, higher = more signal, called active from +8 up or from −8 down
[14] = S. cerevisiae growth modulation with rapamycin, primary screen, strain BY4716, OD600, 96 h (AID 1091); conditions: higher = more signal, called active from +8 up or from −8 down; further: test concentration not given here
[15] = target: Torsin-1A-interacting protein 2 (Homo sapiens) (UniProt Q8NFQ8); experiment: LULL1 binders on small-molecule microarray, primary screen, cell lysate, human LULL1 lysate, 635/667 nm fluorescence (AID 1092); conditions: hLULL1 lysate binding, 635 nm fluorescence, higher = more signal;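 further: probe is lysate of COS7 cells overexpressing human LULL1; score merges per-feature 667 nm fluorescence with signal-to-noise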
Sequence of Torsin-1A-interacting protein 2 (Homo sapiens) (Q8NFQ8 whole entry, looked up): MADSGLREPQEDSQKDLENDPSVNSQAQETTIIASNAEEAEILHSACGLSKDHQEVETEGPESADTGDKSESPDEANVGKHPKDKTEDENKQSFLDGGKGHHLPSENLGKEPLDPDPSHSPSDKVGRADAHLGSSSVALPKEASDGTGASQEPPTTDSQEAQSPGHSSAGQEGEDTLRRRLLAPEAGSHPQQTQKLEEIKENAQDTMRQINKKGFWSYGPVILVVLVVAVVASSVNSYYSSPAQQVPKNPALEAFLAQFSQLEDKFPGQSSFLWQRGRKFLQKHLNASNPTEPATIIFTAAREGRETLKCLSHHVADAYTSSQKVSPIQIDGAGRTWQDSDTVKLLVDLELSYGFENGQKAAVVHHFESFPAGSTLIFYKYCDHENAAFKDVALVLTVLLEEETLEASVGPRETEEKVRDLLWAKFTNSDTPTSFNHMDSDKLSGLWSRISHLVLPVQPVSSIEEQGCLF

[16] = E. coli growth modulation, two-sided OD650, primary screen, E. coli filamentation project, strain DRC41, 24 h (AID 1093); conditions: OD650, 24 h, higher = more signal, called active from +8 up or from −8 down;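 further: MC1000 strain lacking acrAB efflux and sulA so SOS filamentation is blocked; test concentration not given here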
[17] = small-molecule microarray binders of probe aLefty2, primary screen, biochemical, biotinylated probe, 635/667 nm fluorescence (AID 1094); conditions: higher = more signal;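 further: score merges spot fluorescence near 667 nm with spot signal-to-noise ratio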
[18] = test system: Noggin (protein binding on small-molecule microarray); experiment: Noggin binders on small-molecule microarray, primary screen, biochemical, 635/667 nm fluorescence (AID 1095); conditions: 635 nm fluorescence, higher = more signal;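 further: score merges 667 nm feature fluorescence with signal to noise over triplicate slides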
[19] = target: Neurogenic locus notch homolog protein 3 (Homo sapiens) (UniProt Q9UM47); experiment: NOTCH3 binders on small-molecule microarray, primary screen, biochemical, 635/667 nm fluorescence (AID 1096); conditions: NOTCH3 binding, 635 nm fluorescence, higher = more signal
Sequence of Neurogenic locus notch homolog protein 3 (Homo sapiens) (Q9UM47 whole entry, looked up): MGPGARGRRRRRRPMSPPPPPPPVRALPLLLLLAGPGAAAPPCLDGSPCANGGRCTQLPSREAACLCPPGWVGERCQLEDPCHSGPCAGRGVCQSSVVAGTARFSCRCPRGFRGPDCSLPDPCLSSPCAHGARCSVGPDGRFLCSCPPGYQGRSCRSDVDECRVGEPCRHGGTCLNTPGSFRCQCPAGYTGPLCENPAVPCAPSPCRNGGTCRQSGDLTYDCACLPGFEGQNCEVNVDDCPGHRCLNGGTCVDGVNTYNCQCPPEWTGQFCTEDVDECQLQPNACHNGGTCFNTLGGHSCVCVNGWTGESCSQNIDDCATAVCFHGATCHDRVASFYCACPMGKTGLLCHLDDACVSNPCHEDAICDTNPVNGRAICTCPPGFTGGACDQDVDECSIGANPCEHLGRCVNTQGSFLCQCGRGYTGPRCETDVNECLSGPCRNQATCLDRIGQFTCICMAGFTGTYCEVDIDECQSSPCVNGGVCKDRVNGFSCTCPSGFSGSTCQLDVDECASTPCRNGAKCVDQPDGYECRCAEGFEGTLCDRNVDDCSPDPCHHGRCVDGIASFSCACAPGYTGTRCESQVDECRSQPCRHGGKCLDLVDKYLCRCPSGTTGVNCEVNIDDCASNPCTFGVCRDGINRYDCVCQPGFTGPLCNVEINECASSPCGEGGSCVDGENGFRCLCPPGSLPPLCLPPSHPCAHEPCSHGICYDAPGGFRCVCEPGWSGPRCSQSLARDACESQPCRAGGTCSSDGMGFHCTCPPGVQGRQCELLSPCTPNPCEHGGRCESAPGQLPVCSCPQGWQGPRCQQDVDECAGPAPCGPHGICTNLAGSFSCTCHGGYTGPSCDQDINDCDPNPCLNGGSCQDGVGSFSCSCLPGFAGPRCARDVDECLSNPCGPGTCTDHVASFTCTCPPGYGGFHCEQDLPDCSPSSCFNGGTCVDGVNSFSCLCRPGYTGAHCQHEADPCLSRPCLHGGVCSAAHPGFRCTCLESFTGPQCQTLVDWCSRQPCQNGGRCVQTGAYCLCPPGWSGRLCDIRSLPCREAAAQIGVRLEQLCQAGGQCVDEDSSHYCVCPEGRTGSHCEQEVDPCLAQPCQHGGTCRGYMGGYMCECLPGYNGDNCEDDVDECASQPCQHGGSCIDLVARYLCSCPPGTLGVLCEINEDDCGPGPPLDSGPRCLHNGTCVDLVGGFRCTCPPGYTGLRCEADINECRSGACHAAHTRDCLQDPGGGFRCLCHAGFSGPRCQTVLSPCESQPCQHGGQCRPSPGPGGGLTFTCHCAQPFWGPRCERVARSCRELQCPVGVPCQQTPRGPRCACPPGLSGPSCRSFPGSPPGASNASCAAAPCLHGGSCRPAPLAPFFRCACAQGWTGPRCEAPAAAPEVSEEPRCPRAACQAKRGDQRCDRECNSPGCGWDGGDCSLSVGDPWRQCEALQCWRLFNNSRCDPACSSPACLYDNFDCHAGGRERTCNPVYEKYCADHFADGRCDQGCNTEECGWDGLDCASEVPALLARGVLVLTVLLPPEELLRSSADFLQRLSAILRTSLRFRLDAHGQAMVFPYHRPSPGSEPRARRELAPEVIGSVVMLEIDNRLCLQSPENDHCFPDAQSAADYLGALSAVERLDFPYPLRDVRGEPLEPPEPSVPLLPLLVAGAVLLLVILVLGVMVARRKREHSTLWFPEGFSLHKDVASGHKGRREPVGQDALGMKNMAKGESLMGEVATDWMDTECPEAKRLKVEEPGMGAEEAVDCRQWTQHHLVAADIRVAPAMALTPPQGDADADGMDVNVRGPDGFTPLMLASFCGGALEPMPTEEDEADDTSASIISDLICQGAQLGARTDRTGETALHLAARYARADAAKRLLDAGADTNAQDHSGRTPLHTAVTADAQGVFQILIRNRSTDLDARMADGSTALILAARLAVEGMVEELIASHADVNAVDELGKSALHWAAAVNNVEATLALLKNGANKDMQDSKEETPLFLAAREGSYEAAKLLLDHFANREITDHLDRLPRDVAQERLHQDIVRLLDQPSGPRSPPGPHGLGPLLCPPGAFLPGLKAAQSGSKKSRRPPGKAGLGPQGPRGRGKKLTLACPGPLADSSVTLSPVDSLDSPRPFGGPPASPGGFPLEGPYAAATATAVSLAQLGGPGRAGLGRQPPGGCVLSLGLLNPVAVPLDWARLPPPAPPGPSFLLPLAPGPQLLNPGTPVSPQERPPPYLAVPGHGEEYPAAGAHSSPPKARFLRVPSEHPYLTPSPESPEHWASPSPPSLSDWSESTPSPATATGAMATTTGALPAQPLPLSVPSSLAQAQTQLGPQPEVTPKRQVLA

[20] = small-molecule microarray binders of probe aEGFR, primary screen, biochemical, biotinylated probe, 635/667 nm fluorescence (AID 1097); conditions: higher = more signal;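 further: probe is a biotinylated anti-EGFR antibody binding compounds printed on slides; score combines fluorescence near 667 nm and signal to noise of each spot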

Row | Compound | composite z-score [1] | composite z-score [2] | composite z-score [3] | composite z-score [4] | composite z-score [5] | composite z-score [6] | composite z-score [7] | z-score [8] | composite z-score [9] | composite z-score [10] | composite z-score [11] | z-score [12] | z-score [13] | z-score [14] | composite z-score [15] | z-score [16] | composite z-score [17] | composite z-score [18] | composite z-score [19] | composite z-score [20]
1 | C=CCNC(=O)[C@@H]1[C@H]2C(=O)O[C@H](c3ccccc3)[C@H](c3ccccc3)N2[C@H](c2ccc(O)cc2)[C@@]12C(=O)Nc1ccc(C#CC3(O)CCCCCC3)cc12 | -0.258 | 0.102 | -0.1 | 0.434 | 0.469 | 0.606 | 0.979 | 0.273 (inactive) | -0.0976 | -0.0391 | 0.994 | 0.154 (inactive) | 0.0674 (inactive) | 0.0489 (inactive) | 1.57 | -0.447 (inactive) | -0.113 | 0.553 | -0.0051 | -0.013
2 | COC(=O)[C@H](Cc1ccc(O)cc1)N1CC2=CCCC=C[C@@H]2[C@H]1[C@H](O)Cc1ccccc1 | -0.565 | -0.214 | -0.124 | 0.288 | 0.35 | 0.166 | 0.324 | -0.106 (inactive) | 0.166 | -0.132 | 1.13 | -0.662 (inactive) | -2.3 (inactive) | -1.03 (inactive) | 0.616 | 0.65 (inactive) | -0.29 | 0.191 | -0.0213 | -0.112
3 | CCCC[C@@H](O)C1=C(COC)Cn2c(=O)n(-c3ccccc3)c(=O)n2[C@H]1CO | -0.306 | -0.191 | -0.226 | 0.13 | -0.167 | -0.43 | -0.336 | -1.12 (inactive) | -0.292 | -0.236 | -0.0379 | -1.48 (inactive) | -1.13 (inactive) | -0.721 (inactive) | -0.0333 | 2.84 (inactive) | -0.246 | -0.102 | -0.62 | -0.203
4 | COCCOC(=O)N1C(=O)[C@@]2(c3cc(C#CC4=CCCCC4)ccc31)[C@H](c1ccc(OCCO)cc1)N1[C@H](c3ccccc3)[C@H](c3ccccc3)OC(=O)[C@H]1[C@@H]2C(=O)N1CCCCCCC1 | 2.32 | 0.945 | 0.303 | 0.474 | 1.37 | 1.07 | 1.13 | -1.62 (inactive) | 2.12 | 1.9 | 1.54 | -1.06 (inactive) | -0.301 (inactive) | 1.89 (inactive) | 2.96 | 3.25 (inactive) | 1.18 | 1.21 | 1.07 | 0.604
5 | CN1C(=O)C2C=CC(C(O)c3ccc(-c4ccccc4)s3)N(Nc3ccccc3)C2C1=O (stereo not given) | 0.876 | 0.358 | 0.0754 | 0.454 | 1.67 | 1.43 | 1.09 | 0.0583 (inactive) | 1.15 | 0.245 | 0.932 | -1.29 (inactive) | 0.447 (inactive) | 0.164 (inactive) | 2.91 | -0.576 (inactive) | 0.182 | -0.399 | 1.11 | -0.0043
